Reference: PubChem BioAssay (NCI)
The panel holds about 79,000 compounds, 15% with a hit somewhere; the sample as a whole holds those more often. Cut-off read from the data, not from the text of the source: active = growth inhibition above about 70%; inactive = the rest. Where a SMILES comes first, the peptide text is derived from it. [ ]: non-standard residue; d: D form. The star is where a group is joined. Cbz = O=C(OCc1ccccc1)*; Nva = CCC[CH](N)C(=O)O

How the values were obtained:
[1] = NCI Yeast Anticancer Drug Screen. Data for the rad50 strain (AID 155);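 note: 0% = growth of vehicle-only cultures of the same strain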; details: S. cerevisiae rad50 strain growth inhibition; at 50.0 µM; active compounds read high
Outline: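 Vehicle-treated cultures provide the reference for the growth inhibition reported for compound-exposed, repair-deficient yeast.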

[2] = NCI Yeast Anticancer Drug Screen. Data for the mec2-1 strain (AID 157); details: S. cerevisiae mec2-1 strain, at 50.0 µM, active compounds read high
Outline: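 Strain: mec2-1 (DNA repair/cell cycle alteration). Compound exposure, then growth measured; inhibition expressed relative to vehicle.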

[3] = NCI Yeast Anticancer Drug Screen. Data for the sgs1 mgt1 strain (AID 161);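 note: 0% = growth of cultures given vehicle only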; details: S. cerevisiae sgs1 mgt1 strain, at 50.0 µM, active compounds read high
Outline: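 Genetically altered yeast, compound exposure, growth inhibition relative to vehicle.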

[4] = NCI Yeast Anticancer Drug Screen. Data for the cln2 rad14 strain (AID 165);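 note: 0% = growth equal to vehicle treated cultures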; details: S. cerevisiae cln2 rad14 strain, at 50.0 µM, active compounds read high
Outline: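 Compounds are applied to the cln2 rad14 yeast strain, and growth is then compared with that of vehicle-treated cultures to give inhibition.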

[5] = NCI Yeast Anticancer Drug Screen. Data for the bub3 strain (AID 167); details: S. cerevisiae bub3 mutant strain, at 50.0 µM, active compounds read high
Outline: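 Mutant yeast screening strain plus compound; vehicle-treated cultures serve as the 0% inhibition reference.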

[6] = NCI Yeast Anticancer Drug Screen. Data for the mlh1 rad18 strain (AID 175); details: S. cerevisiae mlh1 rad18 strain growth inhibition; at 50.0 µM; active compounds read high
Outline: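 Read-out is yeast growth inhibition, calculated against vehicle-only controls. The compound was applied to a strain engineered with DNA damage repair alterations.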

Measured: growth inhibition

O=C1C(C2CCCCC2)=C2OCC3COC2(O3)c2ccccc21 (stereo unspecified)
inactive: [1] -8.75% | [2] -16.6% | [3] -20.1% | [4] -10.1% | [5] -14.6% | [6] -30.7%

COc1cccc2c1C(c1ccc3ccccc3c1)OC2=O (stereo unspecified)
inactive: [1] -22.2% | [2] -11.4% | [3] -27.6% | [4] 12.8% | [5] -25.4% | [6] -15.5%

O=C(O)CCNCC(=O)O
inactive: [1] -28.1% | [2] -32.6% | [3] -21.9% | [4] 3.2% | [5] -21.7% | [6] -23.6%

Cc1[nH]c(=O)[nH]c(=O)c1N
inactive: [1] 4.8% | [2] -10.4% | [3] -28.9% | [4] -19.4% | [5] -2.9% | [6] 2%

COc1ccc(C2OC23CC(C)(C)c2ccccc2C3=O)cc1 (stereo unspecified)
inactive: [1] -3.8% | [2] 1.65% | [3] -0.05% | [4] -11% | [5] 16.3% | [6] -1.1%

CSc1ccc(/C=C/c2ccnc3ccccc23)cc1
inactive: [1] 11.8% | [2] 14.8% | [3] 20.7% | [4] -12.3% | [5] 4.7% | [6] 7.95%

COc1ccc(Cl)c(C(=O)O)c1
inactive: [1] 19.1% | [2] 6.9% | [3] 4.1% | [4] 21.4% | [5] 6.85% | [6] 28.4%

CC(C)(C)c1nc2c(o1)C(=Nc1ccc(F)cc1)c1ccccc1C2=O
inactive: [1] 8.6% | [2] 3.15% | [3] 14.7% | [4] 38.1% | [5] 0.65% | [6] -2.5%

O=C1c2ccccc2-c2c1c1ccccc1c(=O)n2Cc1ccco1
inactive: [1] 16.1% | [2] -29.2% | [3] -2.8% | [4] 8.85% | [5] -11.2% | [6] -18.9%

C=CC(O)C(C)C (stereo unspecified)
inactive: [1] 10.7% | [2] -8.35% | [3] -2.55% | [4] -2.95% | [5] -1.55% | [6] 3.1%

CCOC(=O)/C=C/SCCCN
inactive: [1] 3.95% | [2] -1.4% | [3] 3.3% | [4] -22.3% | [5] -4.75% | [6] 6.4%

CSCC[C@H](NC(C)=O)B1OCCO1
inactive: [1] 9.85% | [2] 21.4% | [3] 2.95% | [4] 6.05% | [5] -4.6% | [6] 19.5%

CC(=O)Nc1ccc(S(=O)(=O)NNC(=O)NNS(=O)(=O)c2ccc(NC(C)=O)cc2)cc1
inactive: [1] -6.15% | [2] -7.2% | [3] -11.5% | [4] 2.5% | [5] -7% | [6] -10.4%

OC1c2ccccc2C(O)c2c1ccc1c2CN(Cc2ccccc2)CC1 (stereo unspecified)
inactive: [1] 5.05% | [2] 8.25% | [3] 1.95% | [4] 15.1% | [5] 1.3% | [6] 33.2%

O=C(c1ccc(Cl)cc1Cl)C(CS(=O)(=O)O)CS(=O)(=O)O
inactive: [1] -20.9% | [2] -27.2% | [3] -5.8% | [4] -49.4% | [5] -5.6% | [6] -1.1%

NS(=O)(=O)c1nc(S(=O)(=O)O)c2[nH]cnc2n1
inactive: [1] 3.7% | [2] -0.35% | [3] -6.75% | [4] -4.2% | [5] -45.3% | [6] 14.2%

FC(F)(F)c1cccc(NC(=S)Nc2ccccc2S)c1
inactive: [1] 24% | [2] 20.2% | [3] 27.4% | [4] 25.6% | [5] 9.95% | [6] 17%

NC(=S)N1CC=CCC1
inactive: [1] -8.65% | [2] 0.9% | [3] -3.4% | [4] 7.95% | [5] 3.9% | [6] -6.8%

N=S(=O)(c1ccccc1)c1ccccc1[N+](=O)[O-] (stereo unspecified)
inactive: [1] 41.4% | [2] 17.9% | [3] 56% | [4] 49.5% | [5] 19.5% | [6] 57.2%

C[n+]1cccc2cc(Br)ccc21
inactive: [1] -5.3% | [2] -8.6% | [3] -13.2% | [4] 9.7% | [5] 11.6% | [6] -15.5%

O=C(c1ccccc1)c1cc(Br)c2cccc3c2c1CC3
inactive: [1] 11.6% | [2] -7.6% | [3] -1.5% | [4] 14.3% | [5] 20.4% | [6] -3%

COc1c(OC2OC(CO)C(O)C(O)C2O)cc2occ(-c3ccc4c(c3)OCO4)c(=O)c2c1O (stereo unspecified)
inactive: [1] 23.6% | [2] -9.7% | [3] -10% | [4] 4.6% | [5] 12.1% | [6] 18.6%

CN1C(c2ccccc2)=C(C#N)C(=O)CC(c2ccccc2)N1C (stereo unspecified)
inactive: [1] 26.1% | [2] 11.6% | [3] 30.2% | [4] 14.8% | [5] 11.4% | [6] 21.2%

Cc1cc(N(CCC#N)CCC#N)ccc1/C=C(\NC(=O)/C=C/c1ccccc1)C(N)=O
inactive: [1] 3.15% | [2] -7.85% | [3] 15.1% | [4] -10.6% | [5] -33.1% | [6] -15.8%

Cn1c(=O)c2c(nc(NCCOC(=S)S)n2C)n(C)c1=O
inactive: [1] -44.8% | [2] 1.8% | [3] -10.3% | [4] 32.5% | [5] 5.3% | [6] 15.9%

Cc1cc(OCC(=O)O)c(Cl)cc1Cl
inactive: [1] -13.4% | [2] -9.7% | [3] -50.5% | [4] -22.9% | [5] -17.9% | [6] -11.7%

O=C1N=C2SCCCN2C1(c1ccccc1)c1ccccc1
inactive: [1] 4.2% | [2] 21.2% | [3] -3.4% | [4] -7% | [5] 0% | [6] 6.9%

C=CCN(N=O)C(=O)NCCCCC(NC(C)=O)C(=O)NCc1ccccc1 (stereo unspecified)
inactive: [1] -10.2% | [2] -22.6% | [3] -21.9% | [4] -6.3% | [5] 5.1% | [6] -14%

CC1OC(C)(Cc2ccccc2)OC1C (stereo unspecified)
inactive: [1] 3.95% | [2] -13.9% | [3] -9.2% | [4] -59% | [5] -7.1% | [6] -8.95%

COC(=O)c1cc(NC(=O)Nc2ccc(F)c([N+](=O)[O-])c2)cc(C(=O)OC)c1
inactive: [1] 8.9% | [2] 4.85% | [3] -4.6% | [4] 7.3% | [5] -1.3% | [6] 26.8%

CCCC(NC(=O)OCc1ccccc1)C(=O)NC(C(=O)O)C(C)CC (stereo unspecified) (Cbz-[Nva]-Ile-OH; configuration not given here)
inactive: [1] 26.3% | [2] 12.4% | [3] 2.75% | [4] 29.1% | [5] 4.55% | [6] 9.6%

Nc1cc2[nH]c(=O)c3cc([N+](=O)[O-])ccc3c2cc1Cl
inactive: [1] 63.1% | [2] 1.3% | [3] 12.3% | [4] 4.8% | [5] -11.6% | [6] 32.2%

COc1nc2nccc-2c2occn12
inactive: [1] -29.4% | [2] -11.2% | [3] -16.8% | [4] -27.5% | [5] -9.6% | [6] -29.1%

O=C(CCl)NCCCCCNC(=O)CCl
inactive: [1] -11.7% | [2] 2.85% | [3] -6.85% | [4] -31.7% | [5] 15.2% | [6] 17.6%

c1ccc(CN[C@]23C4C5CC6C7C5C2C7[C@@](NCc2ccccc2)(C64)N3Cc2ccccc2)cc1 (stereo partly specified)
inactive: [1] 2.7% | [2] -1.05% | [3] -11.8% | [4] -37.4% | [5] -0.85% | [6] 5.25%

CN(CCC[N+](C)(C)C)C(=O)C(c1ccccc1)c1ccccc1
inactive: [1] 45% | [2] -0.25% | [3] 19.2% | [4] -9.55% | [5] 6.35% | [6] 2.7%

Cc1ccnc(NS(=O)(=O)c2ccc(N=Cc3ccccc3O)cc2)n1
inactive: [1] -28.4% | [2] -20.1% | [3] -13.9% | [4] -40.4% | [5] -36.2% | [6] -0.5%

CNC(=S)ON1CCCCC1
inactive: [1] 6.65% | [2] 19.9% | [3] -23.3% | [4] -7.95% | [5] -5.95% | [6] -38.5%

C[n+]1ccc(NN)cc1
inactive: [1] -3.5% | [2] -15.8% | [3] 20.3% | [4] 12.6% | [5] 17.6% | [6] 4.4%

COCC(C)(CO)CC(C)CO (stereo unspecified)
inactive: [1] -13% | [2] -25.8% | [3] -0.15% | [4] -42% | [5] -7.1% | [6] -1.4%

CCCCCCCCCCCCCCCCCC(N)=O
inactive: [1] 5.2% | [2] -14.2% | [3] 3.35% | [4] -15.7% | [5] -2.5% | [6] 25.4%
